AC50 and outcome data for eleven compounds are collected here from PubChem BioAssay (EPA / NIEHS).

Structures are written as SMILES. “And” between values parts separate entries of the source, which are not always exact repeats. Identical values can stand only once. Records with an inconclusive call do not appear. A structure can be active in one record and inactive in another. The source made the active and inactive calls. The calls were made as follows: active = hit-call score of the fitted dose curve at least 0.9, where 1 is the maximum; inconclusive = response in the unintended direction; inactive = score below 0.9.

Chain of Peroxisome proliferator-activated receptor gamma (Homo sapiens) (P37231 whole entry, looked up): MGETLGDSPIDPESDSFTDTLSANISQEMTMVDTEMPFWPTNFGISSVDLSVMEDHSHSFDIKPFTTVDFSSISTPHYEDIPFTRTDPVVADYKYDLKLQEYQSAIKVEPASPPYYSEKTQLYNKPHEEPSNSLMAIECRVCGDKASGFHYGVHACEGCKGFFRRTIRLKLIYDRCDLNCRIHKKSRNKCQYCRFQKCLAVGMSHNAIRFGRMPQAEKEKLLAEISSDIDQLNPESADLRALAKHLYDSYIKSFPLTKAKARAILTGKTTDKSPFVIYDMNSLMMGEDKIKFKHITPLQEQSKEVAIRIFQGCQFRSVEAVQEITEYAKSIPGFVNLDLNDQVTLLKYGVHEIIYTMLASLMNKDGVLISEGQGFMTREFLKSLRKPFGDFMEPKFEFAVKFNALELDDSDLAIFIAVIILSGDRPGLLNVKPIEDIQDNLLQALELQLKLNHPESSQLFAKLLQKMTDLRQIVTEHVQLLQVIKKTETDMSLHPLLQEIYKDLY

The target in the experiment is Peroxisome proliferator-activated receptor gamma (Homo sapiens) (UniProt P37231). The experiment is described as follows: ATG_hPPARg_XSP2: Attagene TRANS-FACTORIAL Multi-Species (XSP2) HepG2 Assay for human Peroxisome Proliferator-activated Receptor gamma (PPARg) (AID 2283829).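 Also: actives raise reporter mRNA above DMSO so AC50 reflects PPARg activation.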 As to the method:
ATG_XSP2_multi-species_TRANS is a cell-based, multiplexed assay created by modifying the existing Attagene TRANS-FACTORIAL system to include a panel of nuclear receptors from some or all the following species: human (Homo sapiens), mouse (Mus musculus), frog (Xenopus laevis), zebrafish (Danio rerio), chicken (Gallus gallus), and turtle (Chrysemys picta). The ECOTOX-FACTORIAL format uses HepG2, a human liver cell line, with measurements taken at 24 hours after chemical dosing in a 24-well plate. Xsp2 included 3 nM 6-alpha-fluorotestosterone and 1.5 nM norgestrel to stimulate the androgen receptor.ATG_hPPARg_XSP2 is one of 29 assay components measured or calculated from the ATG_XSP2_multi-species_TRANS assay. It is designed to make measurements of mRNA induction, a form of inducible reporter, as detected with fluorescence intensity signals by Reverse transcription polymerase chain reaction (RT-PCR) and Capillary electrophoresis technology.The assay endpoint ATG_hPPARg_XSP2 was analyzed in the positive analysis fitting direction relative to DMSO as the negative control and baseline of activity. Using a type of inducible reporter, measures of mRNA for gain-of-signal activity can be used to understand the reporter gene at the transcription factor-level as they relate to the gene PPARg. Furthermore, this assay endpoint can be referred to as a primary readout, because this assay has produced multiple assay endpoints where this one serves a reporter gene function. To generalize the intended target to other relatable targets, this assay endpoint is annotated to the nuclear receptor intended target family, where the subfamily is non-steroidal.
Human liver HepG2 cells are transiently transfected with multiple reporter transcription units (MRTUs) in 6-well plates using FuGene 6 reagent (Roche; 3 ml FuGene/1 mg DNA). The MRTU constructs are regulated by a cis-regulating element (promoter). […] A major difference between the CIS and TRANS system is that in CIS activities of endogenous TFs are measured, whereas the TRANS assay evaluates changes in activities of exogenous, chimeric NR-Gal4 proteins. […] At the end of 24 hour incubation, total RNA was isolated using TriZol reagent (Invitrogen). The isolated RNA is then reverse-transcribed using oligo(dT) primer and Mo-MLV reverse transcriptase (Invitrogen) with DNAse I (Ambion) treatment for 30 min. The one-tenth of the produced cDNA was amplified by PCR using Taq DNA polymerase (Invitrogen) and two reporter sequence-specific primers. The PCR products were fluorescently labeled by primer extension with 6-arboxyfluorescein (6-FAM) 5'-labeled reporter sequence-specific primer (2 min at 95 C, 20 s at 68 C and 10 min at 72 C) and these products were digested with 5U of HpaI (New England Biolabs) for 2h at 37 C. The fragments were purified using Qiaquick PCR columns (Qiagen), analyzed on an ABI 3130xL genetic analyzer (Applied Biosystems) with peak positions identified by using a set of X-rhodamine (ROX)-labeled MapMarker1000 molecular weight standards (BioVentures). The raw capillary electrophoresis data was processed using Attagraph software (Attagene).
Broadly, the AC50 is the concentration at which the activity in the assay is half-maximal. Regarding `Oc1ccc(Cl)cc1Cc1ccccc1`, the half-maximal activity concentration (AC50) is 10 µM (active). On the same count and under the same terms, next, `COP(=S)(OC)Oc1ccc(SC)c(C)c1`: 34.2 µM (active); `CC1(C)C(C=C(Cl)Cl)C1C(=O)OC(C#N)c1ccc(F)c(Oc2ccccc2)c1` (configuration not stated): 20.5 µM (active); `CC(C)(C)C(O)/C(=C\c1ccc(Cl)cc1Cl)n1cncn1` (configuration not stated): 46.7 µM (active) and 47.6 µM (active). In the case of `O=S1OCC2C(CO1)C1(Cl)C(Cl)=C(Cl)C2(Cl)C1(Cl)Cl` (configuration not stated), the compound was classed as inactive. For `COP(=S)(OC)Oc1ccc([N+](=O)[O-])cc1`, the compound was called inactive and the AC50 was 27.7 µM (active).

In the case of `CCCN(CCC)c1c([N+](=O)[O-])cc(C(F)(F)F)cc1[N+](=O)[O-]`, the compound was called inactive. For `Oc1cc(Cl)ccc1Oc1ccc(Cl)cc1Cl`, the AC50 was 11.1 µM (active). Take `O=S(=O)(O)C(F)(F)C(F)(F)C(F)(F)C(F)(F)C(F)(F)C(F)(F)C(F)(F)C(F)(F)F`: the concentration at half-maximal activity (AC50) is 119 µM (active). As to `CCCN(CCOc1c(Cl)cc(Cl)cc1Cl)C(=O)n1ccnc1`, the AC50 is 16.6 µM (active). In the case of `CCOCN(C(=O)CCl)c1c(C)cccc1CC`, the AC50 was 1.01 µM (active).
